Screening results as filed in PubChem.
Sampled rows, rich in hits. Any-hit rate of the full collection: about 3.2%.
VDR inh – inhibitors of human vitamin D receptor | actives 0.93% (n = 400,000) | P11473 | VDR-SRC2-3 peptide fluorescence polarization, 2 h | Potency, µM, for inactives: max response, negative = inhibition, actives largely listed as inhibitors; further: potency means the concentration at half of the fitted maximal effect
Target sequence (P11473 whole entry, looked up): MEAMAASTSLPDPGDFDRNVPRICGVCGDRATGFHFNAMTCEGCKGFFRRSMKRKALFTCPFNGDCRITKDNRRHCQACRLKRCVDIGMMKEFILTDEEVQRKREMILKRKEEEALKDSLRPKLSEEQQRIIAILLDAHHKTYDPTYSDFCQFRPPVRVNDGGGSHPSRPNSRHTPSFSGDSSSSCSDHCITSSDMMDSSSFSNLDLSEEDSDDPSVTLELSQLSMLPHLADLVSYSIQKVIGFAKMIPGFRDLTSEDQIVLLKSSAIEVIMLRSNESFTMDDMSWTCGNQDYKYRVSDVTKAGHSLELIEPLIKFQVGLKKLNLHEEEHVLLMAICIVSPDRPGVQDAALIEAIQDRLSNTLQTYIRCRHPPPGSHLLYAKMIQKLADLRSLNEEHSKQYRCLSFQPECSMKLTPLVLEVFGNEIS
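VDR–SRC2-3 interaction, FP format. Cmpds 23 nl via pintool, brief spin, 2 h ambient incubation.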
PLK1 PBD block – blocks phosphopeptide binding to human PLK1 polo-box domain. P53350. Plk1 PBD binding of FITC phosphopeptide, fluorescence polarization. Potency, µM, for the others: max response, negative = inhibition, hits mostly inhibitors. actives 2.8% (n = 360,000). AID 720504; further: potency means the concentration at half of the fitted maximal effect; series mostly up to about 57 µM; nearly all actives have a fitted effect of over 65% in size
Coupling enz – inhibits coupling enzyme system, counter-screen for aldolase hits | coupling enzyme system counterscreen, AmpLite Red fluorescence | activity change, negative = inhibition, % at 58.2 µM, hits read low | actives 0.67% (n = 290,000) | AID 2472; in the data active means activity change below about -30%
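Compounds tested against the coupling enzymes alone at 57.5 uM final; readout was AmpLite Red fluorescence (525/598 nm) after 20 min at RT.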
USP2a inh – blocks human ubiquitin-specific protease USP2a; O75604; USP2 core, Ub-CHOP2 coupled fluorogenic reporter, 485/531; Potency, µM (highest dose often 38.3 µM), without a hit: at the top dose activity change, negative = inhibition, hits mostly inhibitors; actives 0.01% (n = 330,000); AID 463254;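 further: potency means the concentration at half of the fitted maximal effect; plate controls were DMSO wells for no effect and full inhibition by NEM control for full effect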
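Deubiquitinase activity read as fluorescence (485/531 nm) after Ub-CHOP2 cleavage activates the enterokinase reporter on its substrate; USP2 core 10nM, Ub-CHOP2 and substrate 25nM each, 30min compound preincubation then 60min RT; data normalized to NEM, curves fitted.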
GALK inhibitor – blocks human galactokinase activity | Purified GALK, Kinase-Glo residual ATP luminescence | Potency, µM (doses to about 57.5 µM), inactives show at the top dose activity change, negative = inhibition, usual class: inhibitors | actives 0.007% (n = 270,000) | AID 1868; further: potency means the concentration at half of the fitted maximal effect
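ATP-depletion format; final 35 uM ATP, 100 uM D-galactose, 5 nM enzyme; pH 8.0 HEPES/Mg2+ buffer; 60 min RT; luminescence read 10 min after detection reagent.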
USP1 inh – inhibitors of human USP1/UAF1 deubiquitinase; actives 0.23% (n = 390,000); recombinant USP1/UAF1, Ub-Rhodamine cleavage fluorescence; AID 743255; O94782; Potency, µM (titrated, usually from 57.1 µM), for the others: at the top dose activity change, negative = inhibition, usual class: inhibitors; further: potency means the concentration at half of the fitted maximal effect; nearly all actives have a fitted effect of over 60% in size
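Step one: compound is pinned into 1nM USP1/UAF1 in HEPES pH 7.8 buffer with TCEP. Step two: 15 min room-temperature incubation. Step three: Ub-Rho (150nM final) starts cleavage, tracked by fluorescence over six one-minute reads.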
Active calls of the source: *; u = inconclusive; x = no result given. Unless noted, the call rests on the fitted dose curve; in most records, active means well fitted curve in the direction sought with a large enough effect; inconclusive means small, poorly fitted or top-dose-only effect, or another doubt; inactive means no such curve, though single readings can be large; an effect the other way counts as inactive or inconclusive. Unless noted, on the % scale 0 is the no-effect control and ±100 the full control effect.

SMILES	VDR inh	PLK1 PBD block	Coupling enz	USP2a inh	GALK inhibitor	USP1 inh
COc1ccc(OC)c(-n2nnnc2SCC(=O)N2CCN(C(=O)c3ccco3)CC2)c1	71µM*	17µM*	4	2%	1%	-1%
CN(C)CCN1C(=O)C(O)=C(C(=O)c2cc3ccccc3o2)C1c1ccccn1 (centres undefined)	x	x	0	0%	4%	x
Cc1cccc(C)c1NC(=O)c1cc(S(=O)(=O)N2CCOCC2)ccc1F	-11%	-13%	1	-1%	0%	-3%
O=C(Nc1cc(S(=O)(=O)N2CCOCC2)ccc1N1CCCC1)c1ccc(F)cc1	40µM*	9.5µM*	x	-2%	x	u
S=C(Nc1cccc(Cl)c1Cl)Nn1cnnc1	79µM*	17µM*	8	0%	1%	-6%
COc1ccc(C(C2C(=O)CC(C)(C)CC2=O)C2C(=O)CC(C)(C)CC2=O)cc1	56µM*	9.5µM*	3	1%	10%	-15%
CN1C(=O)/C(=N/OC(=O)c2ccccc2)c2ccccc21	-18%	12µM*	8	0%	-2%	-6%
Cc1cc(C)cc(N(CCC(=O)O)S(=O)(=O)c2ccc(Cl)cc2)c1	15%	-3%	9	3%	2%	-15%
Cc1cccc(-c2nc3ccccc3c(=O)n2NC(=S)N(C)C)c1	50µM*	3µM*	5	-1%	0%	-2%
Cc1cc(-c2csc(NC(=O)c3ccc(=O)n(C)n3)n2)c(C)n1CC1CCCO1 (centres undefined)	7%	-8%	-6	-2%	-2%	-21%
O=C1C=C(N(CCO)Cc2ccccc2)c2ccccc2C1=O	u	-26%	-75*	1%	u	3.5µM*
COc1ccc(C2CC(c3ccccc3)=NN2C(=O)CSc2ncn[nH]2)cc1 (centres undefined)	0%	-8%	4	4%	-2%	-17%
COc1cccc(CNS(=O)(=O)c2c(C(=O)N3CCCCCC3)c(C)n(C)c2C)c1	-16%	27µM*	-1	1%	0%	-20%
CC(=O)NCCC(=O)N(C)CC1CCN(CCc2cccc(C(F)(F)F)c2)CC1	u	21µM*	-2	-1%	-3%	-18%
CN1CCN(NC(=O)c2ccc(F)cc2)CC1	-9%	-20%	0	3%	x	-3%
Cc1cc(Cl)c2oc(C(=O)N(C)CCc3cnn(C)c3)c(C)c2c1	-27%	24µM*	2	0%	1%	-26%
CN(C)c1nc(=NCc2cccs2)ss1	u	5.3µM*	x	x	x	-8%
COc1ccc(NCc2ccccc2[N+](=O)[O-])cc1OC	u	-11%	-40*	-2%	1%	-25%
Oc1ccc(Cl)cc1/C=N/c1nccs1	4%	-27%	4	1%	1%	-11%
COc1ccc(N2CC(C(=O)Nc3ccc(NC(C)=O)cc3)CC2=O)cc1 (centres undefined)	-19%	x	x	x	x	-18%
O=C(O)CCC(=O)N1CCc2cc(S(=O)(=O)NCc3cccs3)ccc21	17%	0%	5	4%	-4%	-13%
CS(=O)(=O)C1=NSC2=NC(=O)/C(=C\c3ccc(-c4ccccc4)o3)C(=N)N21	x	x	2	0%	-5%	x
CC(C)c1ccc(OCC(=O)NCCO)cc1	u	27µM*	1	-1%	2%	-11%
c1ccc(CNc2nc(-c3ccoc3)nc3ccccc23)cc1	32µM*	x	1	x	x	x
Cc1ccc(CNC(=O)c2ccc3c(=O)[nH]c4c(C(=O)NCC5CCCO5)sc(=S)n4c3c2)cc1 (centres undefined)	-16%	u	4	-1%	-1%	-16%
SMILES	VDR inh	PLK1 PBD block	Coupling enz	USP2a inh	GALK inhibitor	USP1 inh
O=C(O)C1CCN(S(=O)(=O)c2ccc(N3CCCC3C(=O)O)c([N+](=O)[O-])c2)CC1 (centres undefined)	-9%	-2%	0	1%	-1%	-11%
O=C(c1ccc(Br)cc1)c1cc2ccc(O)cc2oc1=O	u	11µM*	6	2%	4%	-13%
COc1ccc(CNC(=O)COC(=O)c2ccc(OCc3c(C)noc3C)cc2)cc1OC	u	30µM*	1	-1%	-2%	-2%
O=[N+]([O-])c1ccc(N2CCNCC2)c(S(=O)(=O)N2CCOCC2)c1	-9%	-2%	4	0%	-1%	-21%
COc1ccc(CN(C)C2CCCCC2)c(C)c1C	-14%	-3%	-3	9%	3%	-3%
CCN(CC)C(=O)N1CCc2ccccc21	-20%	30µM*	-3	2%	2%	-7%
CCOC(=O)c1cc2n(c1/N=C/N(C)C)-c1ccccc1C2=O	1%	u	-35*	22%	3%	25µM*
O=C(O)c1ccc(CNC(=O)c2ccc(C(F)(F)F)cc2)cc1	6%	u	3	2%	8%	-7%
CCOC(=O)c1cc(C(=O)Nc2sc3c(c2C#N)CCCC3)nn1C	u	21µM*	1	-1%	-10%	-23%
COc1cc(N(C)C)cc(CN(C)CCc2ccc([N+](=O)[O-])cc2)c1O	2.5µM*	x	-54*	x	x	x
COc1cccc(Cn2c(=O)c(-c3cccs3)nc3cnc(N4CCOCC4)nc32)c1	-19%	x	-1	x	x	x
CCOC(=O)c1csc(NC(=O)CSc2nnnn2-c2ccc(OC)cc2)n1	1%	4%	2	0%	0%	16%
Cc1c(Cl)sn(-c2ccc(Cl)cc2)c1=O	45µM*	2.7µM*	7	2%	-2%	-3%
Nc1c(C(=O)OCC2CCCO2)c2nc3ccccc3nc2n1-c1ccc2c(c1)OCCO2 (centres undefined)	-12%	-7%	-37*	2%	-2%	-4%
Nc1nc(NC(=O)c2ccc(F)cc2)ns1	u	30µM*	x	0%	x	-30%
Cc1c(Br)c([N+](=O)[O-])nn1CC(=O)Nc1sc2c(c1C(=O)OC(C)C)CCCC2	-20%	19µM*	0	2%	1%	-19%
CCCCCN(C(=O)CCC(=O)OCCOc1cccc(Cl)c1)c1c(N)n(CCCC)c(=O)[nH]c1=O	-8%	-1%	x	-1%	x	-21%
COc1ccccc1Nc1nc(N)nc(CSc2ncccn2)n1	-14%	27µM*	-1	3%	0%	-19%
CC(C)(C)C1CCc2onc(C(=O)Nc3sc4c(c3C(N)=O)CCCC4)c2C1 (centres undefined)	79µM*	x	x	x	x	-23%
CC(C)CN(C(=O)CCNC(=O)c1ccc(Cl)cc1)C1CCS(=O)(=O)C1 (centres undefined)	6%	-2%	x	3%	x	3%
CC(=N\NC(=O)c1ccccc1)/C(=N/O)C(=O)Nc1ccccc1	6%	-1%	1	1%	0%	-27%
COc1cc(/C=N/NC(=O)Cc2ccc(Br)cc2)cc(OC)c1O	7%	-10%	4	0%	0%	-14%
COc1ccc2c(c1)-c1c(sn(-c3ccccc3)c1=S)C(C)(C)N2	6%	-6%	-4	3%	0%	-22%
COc1ccc(CCNS(=O)(=O)c2ccc(Br)s2)cc1	0%	-4%	x	1%	-3%	-14%
Cc1nc(C)c(C(=O)N(c2ccccc2F)C(C(=O)NCC2CCCO2)c2ccccc2)s1 (centres undefined)	u	27µM*	2	2%	-2%	-15%
